NS1 inh – inhibitors of influenza NS1 protein function; AID 2326; Potency, µM (highest dose often 46.1 µM), for the others: at the top dose activity, positive = more growth; 270,000 compounds, 0.4% hits; calls by dose curve; further: actives are rising curves; nearly all actives have a fitted effect of over 50% in size
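Compounds were scored for reversing the slow growth caused by influenza A NS1 in S. cerevisiae, measured by optical density at 600 nm. Assay medium contained 2% galactose at pH 6.0; NS1-free yeast of the same strain were the positive control.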
Pf growth 48h – inhibits P. falciparum growth in the first generation, 48 h | 310,000 compounds, 5.9% hits | Potency, µM (top dose mostly 28.7 µM), without a hit: at the top dose activity change, negative = inhibition, usual class: inhibitors | P. falciparum luciferase growth in erythrocytes, 48 h; further: on the % scale 0 is the no-effect control and ±100 the full control effect
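Erythrocytes infected with P. falciparum carrying an integrated firefly luciferase reporter (2% hematocrit, 0.1% parasitemia final) were exposed to compounds in RPMI 1640 with 0.5% Albumax at 37 C, 5% CO2. Growth inhibition was scored as reduced luminescence.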
Pf growth 96h – P. falciparum growth inhibition at 96 hour, primary screen for plastid delayed-death inhibitors; Potency, µM (doses to about 28.7 µM), for the others: at the top dose activity change, negative = inhibition, hits mostly inhibitors; 320,000 compounds, 6.9% hits; P. falciparum luciferase reporter growth, 96 h; further: on the % scale 0 is the no-effect control and ±100 the full control effect
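P. falciparum expressing integrated firefly luciferase, in erythrocytes at 2% hematocrit, 0.05% parasitemia, incubated with compounds 96 h at 37 C, 5% CO2. Growth inhibition read as loss of luminescence; two-generation exposure targets delayed-death apicoplast inhibitors.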
AMA1 RON2 block – disrupts binding of P. falciparum AMA1 to RON2; 360,000 compounds, 0.2% hits; Potency, µM (doses to about 58.2 µM), without a hit: at the highest dose activity change, negative = inhibition, hits mostly inhibitors; AlphaScreen AMA1-biotinylated RON2 peptide binding;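 further: 0% = vehicle wells and -100% = peptide control; nearly all actives have a fitted effect of over 45% in size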
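AMA1 (3D7) with his tag at 25 nM final met compounds first, then biotinylated RON2 peptide at 25 nM; detection used donor plus acceptor beads, 10 µg/mL apiece, read by AlphaScreen after 30 min at room temperature.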
Sm TGR block – S. mansoni TGR enzyme inhibition. Q962Y6. purified TGR, DTNB reduction, TNB absorbance 405 nm. Potency, µM (series often up to 114 µM), without a hit: at the highest dose activity change, negative = inhibition, actives largely listed as inhibitors. 360,000 compounds, 3% hits; further: on the % scale 0 is the no-effect control and ±100 the full control effect; nearly all actives have a fitted effect of over 60% in size
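Kinetic colorimetric format: TGR-catalysed, NADPH-driven DTNB reduction monitored via TNB absorbance. Enzyme dispensed at 20 nM; compound exposure 15 min at room temperature before reaction start.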
Numbers without * were called inactive; i = inactive; u = inconclusive; x = no result shown; [ ] = remark or other dose. Most compounds without a hit are left out; they make up all but 11% or so of the library. Unless noted, the call rests on the fitted dose curve; in most records, active means well fitted curve in the direction sought with a large enough effect; inconclusive means small, poorly fitted or top-dose-only effect, or another doubt; inactive means no such curve, though single readings can be large; an effect the other way counts as inactive or inconclusive. Potency means the concentration at half of the fitted maximal effect.

SMILES	NS1 inh	Pf growth 48h	Pf growth 96h	AMA1 RON2 block	Sm TGR block
Cc1cc(C)n(C(=O)CCC(=O)Nc2ccc(C)c(C)c2)n1	22%	x	12µM*	-1%	-1%
O=C(c1cc(-c2ccc(F)cc2)nc2ccccc12)N1CCC1	x	x	x	1%	x
COc1ccccc1N1CCN(C(=O)c2cnc(N3CCCCC3)c3ccccc23)CC1	x	x	x	x	-13%
CCCCCN(C(=O)CCC(=O)OCC(=O)N1CCCCC1)c1c(N)n(CCCC)c(=O)[nH]c1=O	5%	2%	-3%	-26%	5%
Cc1ccc(-c2nnc(Cc3ccc([N+](=O)[O-])cc3)o2)cc1	x	i	1%	-2%	6%
CN(C(=O)COC(=O)Cn1cnc2ccccc21)C1CCCCC1	x	x	x	-15%	x
COc1ccc(-n2c(Cc3cccn3C)nnc2SCC(=O)N2CCC(C)CC2)cc1	u	u	0.37µM*	-1%	-18%
Cc1nc(C)c(C(=O)O)s1	0%	-7%	46%	18%	0%
CCCSC1=N/C(=C\C=C\c2ccco2)C(=O)S1	-80%	2%	15%	11µM*	32µM*
COC/C=C/C1=CC2=CC(=O)C(C)(OC(=O)c3cnc4ccccc4n3)C(=O)C2=CN1c1ccc(CO)cc1 (centres undefined)	8%	36%	8%	x	45µM*
COc1cc(/C=C/C(=O)Nc2cccnc2)cc(OC)c1OC	-18%	-16%	9.3µM*	4%	1%
COc1ccccc1C(=O)NCCCCNC(=O)c1ccccc1OC	x	x	x	-12%	x
Cc1cc(C)nc(NC(=NCc2ccc3c(c2)OCO3)NC(=O)Nc2ccccc2)n1	7%	u	41%	0%	1.4µM*
CC(C)CCNC(=O)C12CN(Cc3ccccc3)CC1C(c1ccc([N+](=O)[O-])cc1)=NO2 (centres undefined)	4%	u	u	u	-5%
C[C@@H]1CN([C@@H](C)CO)C(=O)CCCn2cc(nn2)CO[C@H]1CN(C)S(=O)(=O)c1ccccc1C#N	x	x	x	11%	x
Cc1nc(-n2nc(C)c(CCC(C)C)c2C)sc1C(=O)Nc1ccc(Cl)cc1	x	x	x	x	3%
COCCCn1c(CCC(=O)O)ccc1-c1cccs1	5%	-25%	x	-8%	8.9µM*
O=C(O)c1ccc(COc2ccc(CO)cc2Cl)cc1	-1%	76%	13%	2%	-9%
Cc1nn(-c2ccccc2)c(N)c1C(c1ccc(C(C)C)cc1)c1c(C)nn(-c2ccccc2)c1N	24%	10µM*	0%	1%	-3%
Cc1ccc(-n2c(SCC(=O)c3c(N)n(C4CC4)c(=O)[nH]c3=O)nnc2N2CCOCC2)cc1	x	10µM*	u	-5%	2%
COc1cccc(CN2CCC(n3nccc3NC(=O)CCCc3ccccc3)CC2)c1	-6%	u	-14%	-8%	-7%
COc1ccc(CNC(=O)c2ccc(NC(=O)N3CCCCc4ccccc43)cc2)c(OC)c1	x	x	x	x	9%
N#C/C(=C\c1cn(CCOc2ccccc2F)c2ccccc12)C(=O)NCc1cccs1	6%	-7%	26%	1%	5%
COC(=O)c1ccc(/C=C/c2c(-c3ccc(OC)cc3)oc3ccc(N4CCOCC4)cc23)cc1	u	u	3.7µM*	3%	0%
COCCN(CCOC)S(=O)(=O)c1ccc(C(=O)Nc2ccc([N+](=O)[O-])cc2OC)cc1	x	17%	u	-11%	4%
SMILES	NS1 inh	Pf growth 48h	Pf growth 96h	AMA1 RON2 block	Sm TGR block
C/C(CCN1CCCCc2nc(C)c(C)cc21)=N\O[C@@H](C)CN1CCCCc2nc(C)c(C)cc21	-2%	13µM*	12µM*	x	-20%
Cc1ccc(C(NC(=O)c2ccccc2)C(Cl)(Cl)Cl)cc1 (centres undefined)	13%	12µM*	u	15%	0%
Cc1ccccc1S(=O)(=O)N(CC(O)CN1C(=O)NC(C)(C)C1=O)c1ccccc1 (centres undefined)	8%	13%	-15%	-13%	3%
O=C(Nc1cccc(-c2csc(Nc3ccc(Cl)cc3)n2)c1)c1cc([N+](=O)[O-])cc(C(F)(F)F)c1	12%	1.7µM*	2.1µM*	-3%	6%
COc1ccc(C2=NS(=O)(=O)N(C)C(C(=O)N(C)Cc3ccccc3)=C2)cc1OC	17%	-23%	0%	0%	-14%
COc1ccc2oc(C(=O)OCC(=O)NC(=O)c3ccccc3)c(C)c2c1	3%	-2%	-4%	-4%	-1%
O=C(/C(N=Nc1cccc(C(F)(F)F)c1)=C(/O)c1cccs1)C(F)(F)F	-59%	u	5.2µM*	-7%	16%
C/C=C/Cn1c(N(C)Cc2ccccc2)nc2c1c(=O)[nH]c(=O)n2C	u	u	8.3µM*	-10%	1%
COc1cc(C(=O)O/N=C2\C=CC(=O)C(C)=C2)cc(OC)c1OC	-35%	u	u	5%	3.2µM*
Cc1cc(NS(=O)(=O)c2ccc(NC(=O)CCCOc3ccccc3C)cc2)nc(C)n1	12%	-3%	u	-2%	-30%
O=C(OCc1ccccc1)N1CCC2CC1c1ccc(N3CCNCC3)cc12 (centres undefined)	x	x	x	-17%	x
Cc1cccc2c1[nH]c1nc(N/N=C\c3ccco3)nnc12	13%	-9%	-24%	x	-13%
CN(C)c1ccc(-c2ccnc3c2CC(C)(C(=O)Nc2cccc(N(C)C)c2)O3)cc1 (centres undefined)	x	x	x	18µM*	x
COC(=O)c1c(NC(=O)CSc2nnc(Cn3nnc4ccccc43)n2C)sc(C)c1C	-15%	-23%	7.4µM*	0%	u
O=C(N/N=C/c1ccc([N+](=O)[O-])o1)c1ccncc1	0%	1.9µM*	6.6µM*	-9%	u
CCOc1ccc(CCNC(=O)COC(=O)c2ccc(OC(C)C)cc2)cc1OCC	x	12µM*	u	-5%	-11%
COc1ccc2c(c1OC)C(=O)N(c1nc(SC)n[nH]1)C2=O	-8%	4%	167%	2%	-3%
Cc1cccc(C(=O)c2c(N)sc3c2CCC(C)C3)c1 (centres undefined)	6%	28%	u	-14%	-15%
c1ccc(Sc2cccc3ccccc23)c(CNC2=NCCN2)c1	-59%	1.2µM*	0.93µM*	-12%	4%
CNC[C@@H]1Oc2ccc(NC(=O)Nc3c(C)noc3C)cc2CC(=O)N([C@H](C)CO)C[C@H]1C	x	x	x	-4%	x
Fc1ccc(Nc2nc(SCc3ccccc3F)nc3ccccc23)cc1	x	x	x	x	3%

Source: PubChem BioAssay (National Center for Advancing Translational Sciences (NCATS))
